Screening data deposited in PubChem by National Center for Advancing Translational Sciences (NCATS).
This is a sample that favours compounds with a hit; in the whole collection about 2.4% have one here.
AmpC inh no det: Promiscuous and Specific Inhibitors of AmpC Beta-Lactamase (assay without detergent) | P00811 | AmpC nitrocefin hydrolysis, absorbance 480 nm, no detergent | Potency, µM (titrated, usually from 28.7 µM), inactives show top-dose activity change, negative = inhibition | 71,000 tested, 1.8% active; further: % of control where 0% means no effect
Target sequence (P00811 whole entry, looked up): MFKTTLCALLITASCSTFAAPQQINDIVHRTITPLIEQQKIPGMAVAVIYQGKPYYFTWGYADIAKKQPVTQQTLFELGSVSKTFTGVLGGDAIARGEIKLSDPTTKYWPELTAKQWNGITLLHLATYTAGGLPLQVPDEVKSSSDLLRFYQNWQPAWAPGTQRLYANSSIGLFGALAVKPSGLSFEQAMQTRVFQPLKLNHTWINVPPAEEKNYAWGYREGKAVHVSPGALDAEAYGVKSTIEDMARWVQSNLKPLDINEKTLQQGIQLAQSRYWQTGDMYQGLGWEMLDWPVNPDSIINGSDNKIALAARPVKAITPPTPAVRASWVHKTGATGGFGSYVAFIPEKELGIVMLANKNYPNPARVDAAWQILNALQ
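Enzyme, pH 7.0 phosphate. Compound titrations were pre-incubated with AmpC for 15 min at room temperature before nitrocefin (stock 800 uM) addition; product formation was recorded at 480 nm every 20 s for 4 min.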
AmpC inh det: Promiscuous and Specific Inhibitors of AmpC Beta-Lactamase (assay with detergent) | P00811 | purified AmpC, nitrocefin hydrolysis with detergent | Potency, µM (series often up to 28.7 µM), for inactives: at the highest dose activity change, negative = inhibition | 71,000 tested, 0.09% active | AID 584, 2007; active means well fitted curve in the direction sought with a large enough effect; inconclusive means small, poorly fitted or top-dose-only effect; further: on the % scale 0 is the no-effect control and ±100 the full control effect
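E. coli AmpC (5.3 nM) in 20 mM phosphate pH 7.0 with 0.01% Triton X-100, preincubated 15 min RT with compound; nitrocefin (2 uL of 800 uM stock) hydrolysis followed by 480 nm absorbance every 20 s over 4 min.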
Prx2 Sm inh: Schistosoma Mansoni Peroxiredoxins (Prx2). S. mansoni Prx2 activity coupled to TGR/GSH (TGR is thioredoxin glutathione reductase), NADPH fluorescence loss, qHTS. AID 448, 2006. Potency, µM. Schistosoma mansoni peroxiredoxin 2 (Prx2). 65,000 tested, 0.07% active
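Prx2 activity was followed as the loss of NADPH fluorescence (ex 365/em 450 nm), read every 30 sec for 8 min after H2O2 start. The enzyme mix (50 nM Prx2, 25 nM TGR, GSH, NADPH; pH 7.4 phosphate buffer) was incubated with compound for 15 min at room temperature first.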
Anthrax LT inh: qHTS Assay for Anthrax Lethal Toxin Internalization; Cells, anthrax lethal toxin internalization, FRET ratio (460/530); AID 912, 2007; Potency, µM (doses to about 40 µM), inactives show top-dose activity change, negative = inhibition, hits mostly inhibitors; 70,000 tested, 0.67% active; further: on the % scale 0 is the no-effect control and ±100 the full control effect; nearly all actives have a fitted effect of over 50% in size
Starred values were filed as active, the others as inactive; ? = inconclusive; · = not tested or not shown; ! = repeats disagree; [ ] = remark or other dose. Unless noted, the call rests on the fitted dose curve. Potency means the concentration at half of the fitted maximal effect.

SMILES	AmpC inh no det	AmpC inh det	Prx2 Sm inh	Anthrax LT inh
CN(C)S(=O)(=O)N(CCN1CCOCC1)Cc1ccccc1F	10.3%	-4.3%	>57	-4.4%
COc1ccc(C[C@@H]2C(=O)N[C@H](C)C(=O)N(C)[C@@H]3C(=O)N(C)[C@@H](Cc4ccc(O)c(c4)Oc4ccc(cc4)[C@H]3O)C(=O)N[C@@H](C)C(=O)N[C@H](C)C(=O)N2C)cc1	101.5%[5.75 µM]	-2.4%[5.75 µM]	>57	?
COc1cccc(NC(=O)n2nc(N)cc2-c2ccc(Cl)cc2)c1	3.98µM*[single pt active]	9.7%	>57	?
COc1ccccc1CNc1ccnc(-c2ccccc2Cl)n1	11.7%	8.0%	>57	-26.9%
COc1ccc(NC(=O)[C@H](CCS(C)(=O)=O)N2Cc3ccccc3C2=O)c(OC)c1	3.98µM*[single pt active]	15.5%	>57	7.3%
CCOc1ccccc1Nc1nc(N)nc(CN(C)C2CCCCC2)n1	-1.2%	-3.6%	>57	5.1%
COc1ccc(-c2noc(C3CCCN(C(=O)CCc4ccccc4)C3)n2)cc1 (stereo not drawn)	77.2%	0.6%	>57	-0.1%
O=c1c2c([nH]c3ccc(Br)cc13)CCCC2	-15.7%	-3.4%	>57	3.4%
COc1cccc(NC(=O)CSc2nc(N)cc(N)n2)c1	-2.8%	-7.2%	>57	12.5%
COc1cccc(-n2c(Cc3cc(=O)[nH]c(=O)[nH]3)nnc2SCC(=O)N2CCC(C)CC2)c1	8.0%	-0.6%	>57	14.0%
CCCNC(=O)c1noc2c1CCc1ccccc1-2	3.16µM*[single pt active]	13.8%	>57	-6.3%
Cc1cc[c]([Sb]2[O][C@H]([C@H](O)[C@H](O)C(=O)O)[C@@H](CO)[O]2)cc1	-4.7%[5.75 µM]	-1.4%[5.75 µM]	>57	-2.0%[8 µM]
O=C(Nc1cccc(S(=O)(=O)C(F)F)c1)c1ccc(Cl)c(S(=O)(=O)N2CCOCC2)c1	-7.1%	2.4%	>57	10µM*
CCC(=O)n1nc(-c2ccco2)nc1SCc1ccccc1	3.5%	-0.9%	>57	-5.7%
CCN(CC)C(=O)C1CCCc2c1[nH]c1ccc(Cl)cc21 (stereo not drawn)	3.98µM*[single pt active]	15.1%	·	-17.4%
COC(=O)CN(c1nc(C)cc(OC)n1)S(=O)(=O)c1ccc(C)cc1	27.6%	-4.7%	>57	-3.6%
O=C(CSCc1ccco1)c1ccc(Cl)s1	10µM*	12.4%	>57	-7.7%
O=C(NCCCN1CCCCC1)C1(S(=O)(=O)c2ccc(Cl)cc2)CC1	3.98µM*[single pt active]	13.9%	>57	-4.7%
CCOC(=O)N1CCC(N2C(=O)c3ccccc3C2Nc2cc(OC)c(OC)c(OC)c2)CC1 (stereo not drawn)	96.6%	11.0%	>57	6.9%
COc1ccc(S(=O)(=O)Cc2ccc(C(=O)N3CCc4ccccc4C3)o2)cc1	3.16µM*[single pt active]	5.9%	>57	-14.5%
COc1ccc(C(=O)Nn2c(C3CCC3)nc3ccccc3c2=O)c(OC)c1	46.1%	-1.3%	>57	-8.2%
CC(=O)c1c(C)nn(CC(O)COc2ccc3c(c2)CCC3)c1C (stereo not drawn)	63.7%	-9.2%	>57	3.5%
O=C1Cc2c([nH]c3ccc(Br)cc23)-c2ccccc2N1	15.8µM*!	-3.6%	>57	-18.2%
COc1ccc(NC2CCN(C3CC(=O)N(c4ccc(F)c(Cl)c4)C3=O)CC2)cc1 (stereo not drawn)	96.8%	-2.5%	>57	-14.8%
CCOC(=O)c1c(NC(=O)c2ccc(Br)o2)sc(C)c1CC	8.5%	6.1%	·	5.01µM*
SMILES	AmpC inh no det	AmpC inh det	Prx2 Sm inh	Anthrax LT inh
CCOC(=O)CCc1c(C)nc2cc(-c3ccccc3OC)[nH]n2c1=O	3.98µM*[single pt active]	8.6%	>57	-5.9%
O=C(CN1C(=O)C2C3C=CC(C3)C2C1=O)Nc1nc(SCc2ccc(Cl)cc2)n[nH]1 (stereo not drawn)	6.1%	0.7%	>57	-7.7%
CCc1nccn1S(=O)(=O)c1ccc(OC)c(OC)c1	3.98µM*[single pt active]	16.8%	>57	-5.6%
COc1ccc(CC(=O)Nc2cccc(-c3nnc(-c4ccccc4)o3)c2)cc1OC	62.3%	-3.1%	>57	10µM*
CCOc1ccc(Cn2nnc(C(=O)Nc3cc(OC)cc(OC)c3)c2N)cc1	3.16µM*	11.1%	>57	19.0%
COc1ccc(C2CC(c3cccc(C)c3)n3nc(N)nc3N2)cc1 (stereo not drawn)	3.98µM*[single pt active]	10.5%	>57	-2.9%
COc1ccc(CC(=O)Nc2cccc(-c3nnc(-c4cccc(C)c4)o3)c2)cc1OC	108.2%	-2.7%	>57	?
N#C/C(=C\c1ccc(O)c(O)c1)C(=O)NCCCc1ccccc1	0.2µM*!	-1.5%	>57	?
O=C(NCCN1CCCC1)C1(S(=O)(=O)c2ccc(Cl)cc2)CC1	-3.8%	-3.8%	>57	-0.5%
Cc1cccc(-c2nc(CS(=O)CC(=O)N3CCCCC3)c(C)o2)c1 (stereo not drawn)	3.98µM*[single pt active]	16.5%	>57	-3.1%
CCOc1ccc(NC(=O)c2nnn(CC(=O)Nc3ccccc3OC)c2N)cc1	11.8%	4.9%	>57	-2.3%
O=C(COc1cccc2cccnc12)N1CCc2ccccc2C1	24.2%	-1.1%	>57	-15.4%
COc1cc2cc(C(c3nnnn3C3CCCC3)N3CCc4ccccc43)c(=O)[nH]c2cc1OC (stereo not drawn)	118.3%	19.6%	>57	?
COc1ccc2c(c1)CCc1c(C(=O)NCc3ccc(F)cc3)noc1-2	3.98µM*[single pt active]	10.3%	>57	?
COc1ccc(OCCC(=O)NC2=NCCS2)cc1	-1.5%	-5.1%	>57	13.7%
O=C=NC1CCCCC1	-3.2%	13.6%	·	-2.8%
O=C(NCc1ccc2c(c1)OCO2)c1ccc(S(=O)(=O)NCC2CCCO2)cc1 (stereo not drawn)	7.5%	-2.2%	>57	2.2%
S=C=Nc1cccc(C2(N3CCCCC3)CCCCC2)c1	27.1%	1.3%	>57	12.6µM*
COc1cccc(-n2c(Cc3cc(=O)[nH]c(=O)[nH]3)nnc2SCC(=O)N2CCCC2)c1	-7.7%	16.6%	>57	0.9%
Cc1cc(OCC(=O)OC(C)(C)C)c2c3c(c(=O)oc2c1)CCC3	0.1%	8.8%	>57	0.8%
CC(=O)n1nc(-c2ccco2)nc1SCc1ccccc1	?	-2.1%	?	7.94µM*
Cn1c(=O)c2c(nc(SCC(=O)NCc3ccc4c(c3)OCO4)n2Cc2ccccc2)n(C)c1=O	37.1%	3.0%	>57	-4.2%
CCC(=O)Oc1ccc(C2N(C(=O)CC)CCN2S(=O)(=O)c2ccc(C)cc2)cc1OC (stereo not drawn)	112.2%	-1.4%	>57	-2.9%
COc1ccc(C(=O)NCC(=O)NC2=NCCS2)cc1	3.98µM*[single pt active]	13.2%	>57	3.5%
COc1ccc(S(=O)(=O)Cc2ccc(C(=O)N3CCN(c4ccc(Cl)cc4)CC3)o2)cc1	84.2%	5.4%	>57	12.6µM*
c1ccc2sc(C3(N4CCCCC4)CCCCC3)cc2c1	26.7%	-2.8%	>57	25.1µM*
CCC(CC)c1nnc(NC(=O)c2c(-c3ccccc3)noc2C)s1	20.6%	10.4%	>57	12.9%
CCc1ccc(Cn2nnc(C(=O)Nc3cccc(C)c3)c2N)cc1	3.98µM*[single pt active]	9.7%	>57	-9.3%
O=C(NCCc1ccccc1)c1noc2c1CCc1ccccc1-2	-24.5%	-4.6%	>57	-10.8%
